Laboratory results taken from PMC7862700, “An all-to-all approach to the identification of sequence-specific readers for epigenetic DNA modifications on cytosine”.

How the values were obtained:
Test in all cases: DAPPL (digital affinity profiling via proximity ligation, sequencing); 10 mM Tris-HCl pH 7.5, 50 mM NaCl, 1 mM DTT, 4% glycerol, room temperature, 30 min; GST-TFs on glutathione beads, 16-mer random dsDNA library, 0.1% formaldehyde crosslink after washing; high values mean tight binding
[1] = biological target: T1, FLI1 (Homo sapiens, UniProt Q01543 1-452); conditions: protein: recombinant; tags: N-terminal GST; dsDNA, one strand shown
T1 sequence: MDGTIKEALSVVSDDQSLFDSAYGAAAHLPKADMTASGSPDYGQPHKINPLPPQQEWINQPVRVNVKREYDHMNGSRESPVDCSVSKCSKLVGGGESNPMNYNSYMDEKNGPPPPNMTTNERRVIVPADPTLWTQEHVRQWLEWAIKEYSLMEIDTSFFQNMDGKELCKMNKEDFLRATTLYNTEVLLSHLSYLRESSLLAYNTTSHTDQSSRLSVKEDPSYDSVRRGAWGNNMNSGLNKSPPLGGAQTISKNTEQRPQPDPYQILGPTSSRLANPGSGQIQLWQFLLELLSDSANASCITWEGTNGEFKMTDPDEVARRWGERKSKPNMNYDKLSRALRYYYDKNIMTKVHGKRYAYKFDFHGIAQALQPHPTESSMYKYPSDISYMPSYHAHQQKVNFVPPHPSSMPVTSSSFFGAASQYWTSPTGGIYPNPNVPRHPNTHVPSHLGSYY
Procedure, shortened: (§1)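 Binding signal is each hexamer's read frequency for a factor divided by its frequency in the tag-only sample. The factors were GST-fused human transcription factors from yeast, captured on glutathione beads, DNA-barcoded and pooled with that sample. Pools were incubated with 200 nmole of a random double-stranded 16-mer DNA library in Tris/NaCl/DTT/glycerol buffer at room temperature for 30 min, then washed, crosslinked with 0.1% formaldehyde, proximity-ligated with BsaI/T4 ligase (1 h, 37 °C), PCR-amplified and sequenced on an Illumina NextSeq500.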

[2] = biological target: T2, ELK1 (Homo sapiens, UniProt P19419 1-428); conditions: protein: recombinant; tags: N-terminal GST; dsDNA, one strand shown
T2 sequence: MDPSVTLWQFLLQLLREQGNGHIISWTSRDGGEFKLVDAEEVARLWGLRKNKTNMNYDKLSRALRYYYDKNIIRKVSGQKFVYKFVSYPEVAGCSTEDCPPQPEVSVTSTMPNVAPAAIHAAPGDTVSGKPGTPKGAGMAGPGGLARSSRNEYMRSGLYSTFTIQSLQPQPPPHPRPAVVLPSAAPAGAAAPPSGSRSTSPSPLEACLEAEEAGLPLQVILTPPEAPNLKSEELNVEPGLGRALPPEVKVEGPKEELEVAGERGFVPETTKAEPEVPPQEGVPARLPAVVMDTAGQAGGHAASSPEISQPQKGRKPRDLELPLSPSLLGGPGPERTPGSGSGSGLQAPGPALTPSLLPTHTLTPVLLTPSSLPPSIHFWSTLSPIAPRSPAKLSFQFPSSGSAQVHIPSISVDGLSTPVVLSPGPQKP
Procedure, shortened: as §1

[3] = biological target: T3, GABPA (Homo sapiens, UniProt Q06546 1-454); conditions: protein: recombinant; tags: N-terminal GST; dsDNA, one strand shown
T3 sequence: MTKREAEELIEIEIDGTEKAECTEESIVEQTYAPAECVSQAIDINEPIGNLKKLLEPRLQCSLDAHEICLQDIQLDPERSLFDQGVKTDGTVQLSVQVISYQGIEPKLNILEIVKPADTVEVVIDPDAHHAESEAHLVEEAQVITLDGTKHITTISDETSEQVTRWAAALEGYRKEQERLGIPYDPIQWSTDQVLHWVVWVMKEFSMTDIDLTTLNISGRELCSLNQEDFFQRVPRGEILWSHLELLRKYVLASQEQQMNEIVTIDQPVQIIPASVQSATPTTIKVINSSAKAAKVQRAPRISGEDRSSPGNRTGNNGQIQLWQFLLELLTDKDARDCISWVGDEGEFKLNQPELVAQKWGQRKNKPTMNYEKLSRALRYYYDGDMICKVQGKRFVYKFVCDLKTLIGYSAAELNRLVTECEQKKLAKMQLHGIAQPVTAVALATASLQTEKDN
Procedure, shortened: as §1

[4] = biological target: T4, ERG (Homo sapiens, UniProt P11308 1-479); conditions: protein: recombinant; tags: N-terminal GST; dsDNA, one strand shown
T4 sequence: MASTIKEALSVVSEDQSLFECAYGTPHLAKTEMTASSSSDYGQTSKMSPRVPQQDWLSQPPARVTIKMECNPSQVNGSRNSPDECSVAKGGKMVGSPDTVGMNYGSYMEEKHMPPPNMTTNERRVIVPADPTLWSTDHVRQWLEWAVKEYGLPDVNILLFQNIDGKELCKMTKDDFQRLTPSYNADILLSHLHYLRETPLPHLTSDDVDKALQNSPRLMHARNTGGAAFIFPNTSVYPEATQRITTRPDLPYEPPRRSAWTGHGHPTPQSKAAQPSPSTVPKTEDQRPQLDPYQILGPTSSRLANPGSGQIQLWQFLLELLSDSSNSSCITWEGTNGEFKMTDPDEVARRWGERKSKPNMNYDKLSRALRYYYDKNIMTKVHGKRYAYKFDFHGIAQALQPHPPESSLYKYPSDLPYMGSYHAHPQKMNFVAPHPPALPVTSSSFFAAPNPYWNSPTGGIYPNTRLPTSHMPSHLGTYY
Procedure, shortened: as §1

[5] = biological target: ELF1 (Homo sapiens, UniProt P32519 1-619); conditions: protein: recombinant; tags: N-terminal GST; dsDNA, one strand shown
Sequence of ELF1 (P32519 whole entry): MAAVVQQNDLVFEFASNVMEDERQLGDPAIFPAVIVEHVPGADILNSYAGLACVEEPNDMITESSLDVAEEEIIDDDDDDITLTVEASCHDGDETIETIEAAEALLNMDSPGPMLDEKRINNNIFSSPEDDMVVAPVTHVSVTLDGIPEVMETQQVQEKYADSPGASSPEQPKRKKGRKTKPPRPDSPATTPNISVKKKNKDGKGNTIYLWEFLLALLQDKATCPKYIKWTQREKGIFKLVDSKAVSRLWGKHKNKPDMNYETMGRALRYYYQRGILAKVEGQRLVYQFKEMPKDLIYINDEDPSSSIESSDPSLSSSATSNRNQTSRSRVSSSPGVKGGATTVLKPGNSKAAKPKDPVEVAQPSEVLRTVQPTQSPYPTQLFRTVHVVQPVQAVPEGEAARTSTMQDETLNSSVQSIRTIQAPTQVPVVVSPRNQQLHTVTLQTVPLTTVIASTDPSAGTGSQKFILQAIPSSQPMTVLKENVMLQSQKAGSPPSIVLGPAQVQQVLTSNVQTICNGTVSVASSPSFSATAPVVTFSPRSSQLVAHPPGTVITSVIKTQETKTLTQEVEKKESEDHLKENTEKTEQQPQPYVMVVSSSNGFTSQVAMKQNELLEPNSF
Procedure, shortened: as §1

[6] = biological target: T5, EHF (Homo sapiens, UniProt Q9NZC4 1-300); conditions: protein: recombinant; tags: N-terminal GST; dsDNA, one strand shown
T5 sequence: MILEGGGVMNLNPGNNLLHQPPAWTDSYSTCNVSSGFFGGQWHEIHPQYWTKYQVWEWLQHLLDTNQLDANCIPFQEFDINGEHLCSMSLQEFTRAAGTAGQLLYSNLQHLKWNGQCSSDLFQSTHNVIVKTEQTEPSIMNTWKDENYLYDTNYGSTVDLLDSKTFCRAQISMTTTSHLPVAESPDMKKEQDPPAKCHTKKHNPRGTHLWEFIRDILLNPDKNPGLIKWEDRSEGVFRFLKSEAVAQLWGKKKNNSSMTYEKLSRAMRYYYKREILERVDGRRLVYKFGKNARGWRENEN
Procedure, shortened: as §1

[7] = biological target: SPI1 (Homo sapiens, UniProt P17947 1-270); conditions: protein: recombinant; tags: N-terminal GST; dsDNA, one strand shown
Procedure, shortened: as §1

[8] = biological target: SPIB (Homo sapiens, UniProt Q01892 1-262); conditions: protein: recombinant; tags: N-terminal GST; dsDNA, one strand shown
Sequence of SPIB (Q01892 whole entry): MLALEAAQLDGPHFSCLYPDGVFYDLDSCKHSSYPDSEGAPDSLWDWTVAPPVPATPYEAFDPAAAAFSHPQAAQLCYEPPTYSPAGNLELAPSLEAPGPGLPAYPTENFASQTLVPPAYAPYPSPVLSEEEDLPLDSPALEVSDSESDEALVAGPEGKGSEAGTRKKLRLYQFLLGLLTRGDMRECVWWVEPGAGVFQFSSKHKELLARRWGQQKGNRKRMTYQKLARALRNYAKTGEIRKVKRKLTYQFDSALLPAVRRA
Procedure, shortened: as §1

[9] = biological target: T6, ELK3 (Homo sapiens, UniProt P41970 1-407); conditions: protein: recombinant; tags: N-terminal GST; dsDNA, one strand shown
T6 sequence: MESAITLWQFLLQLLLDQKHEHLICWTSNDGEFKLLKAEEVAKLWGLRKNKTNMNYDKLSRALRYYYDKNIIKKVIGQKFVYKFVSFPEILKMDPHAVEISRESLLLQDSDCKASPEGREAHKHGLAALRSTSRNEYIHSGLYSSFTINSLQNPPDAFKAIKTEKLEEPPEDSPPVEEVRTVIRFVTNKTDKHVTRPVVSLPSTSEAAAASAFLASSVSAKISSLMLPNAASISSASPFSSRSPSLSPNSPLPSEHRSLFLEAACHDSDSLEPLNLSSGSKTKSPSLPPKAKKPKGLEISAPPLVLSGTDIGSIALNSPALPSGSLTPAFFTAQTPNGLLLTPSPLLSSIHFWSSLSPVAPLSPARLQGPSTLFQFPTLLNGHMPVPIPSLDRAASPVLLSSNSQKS
Procedure, shortened: as §1

[10] = biological target: T7, FEV (Homo sapiens, UniProt Q99581 1-238); conditions: protein: recombinant; tags: N-terminal GST; dsDNA, one strand shown
T7 sequence: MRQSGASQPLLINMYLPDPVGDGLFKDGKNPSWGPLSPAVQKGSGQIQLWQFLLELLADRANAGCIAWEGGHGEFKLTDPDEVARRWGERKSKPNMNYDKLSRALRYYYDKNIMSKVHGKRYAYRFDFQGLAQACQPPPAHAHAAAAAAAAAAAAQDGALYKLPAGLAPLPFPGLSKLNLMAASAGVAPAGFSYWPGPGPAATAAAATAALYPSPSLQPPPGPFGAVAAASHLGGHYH
Procedure, shortened: as §1

[11] = biological target: ETV5 (Homo sapiens, UniProt P41161 1-510); conditions: protein: recombinant; tags: N-terminal GST; dsDNA, one strand shown
Sequence of ETV5 (P41161 whole entry): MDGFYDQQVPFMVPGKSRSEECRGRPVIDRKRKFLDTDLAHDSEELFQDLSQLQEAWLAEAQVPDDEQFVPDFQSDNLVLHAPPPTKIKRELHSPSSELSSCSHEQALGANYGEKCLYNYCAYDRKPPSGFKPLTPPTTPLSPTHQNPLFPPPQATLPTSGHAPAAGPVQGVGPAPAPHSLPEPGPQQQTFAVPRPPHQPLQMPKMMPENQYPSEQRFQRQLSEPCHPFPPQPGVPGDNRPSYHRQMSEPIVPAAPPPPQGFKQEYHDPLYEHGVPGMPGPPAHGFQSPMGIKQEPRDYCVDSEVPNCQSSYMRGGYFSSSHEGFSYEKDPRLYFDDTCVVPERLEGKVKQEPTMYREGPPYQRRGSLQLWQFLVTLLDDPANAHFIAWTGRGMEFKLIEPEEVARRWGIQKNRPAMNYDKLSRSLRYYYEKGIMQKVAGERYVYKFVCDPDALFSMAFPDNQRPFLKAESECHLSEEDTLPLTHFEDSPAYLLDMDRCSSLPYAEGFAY
Procedure, shortened: as §1

[12] = biological target: HSF1 (Homo sapiens, UniProt Q00613 1-529); conditions: protein: recombinant; tags: N-terminal GST; chain copies: 3; dsDNA, one strand shown
Sequence of HSF1 (Q00613 whole entry): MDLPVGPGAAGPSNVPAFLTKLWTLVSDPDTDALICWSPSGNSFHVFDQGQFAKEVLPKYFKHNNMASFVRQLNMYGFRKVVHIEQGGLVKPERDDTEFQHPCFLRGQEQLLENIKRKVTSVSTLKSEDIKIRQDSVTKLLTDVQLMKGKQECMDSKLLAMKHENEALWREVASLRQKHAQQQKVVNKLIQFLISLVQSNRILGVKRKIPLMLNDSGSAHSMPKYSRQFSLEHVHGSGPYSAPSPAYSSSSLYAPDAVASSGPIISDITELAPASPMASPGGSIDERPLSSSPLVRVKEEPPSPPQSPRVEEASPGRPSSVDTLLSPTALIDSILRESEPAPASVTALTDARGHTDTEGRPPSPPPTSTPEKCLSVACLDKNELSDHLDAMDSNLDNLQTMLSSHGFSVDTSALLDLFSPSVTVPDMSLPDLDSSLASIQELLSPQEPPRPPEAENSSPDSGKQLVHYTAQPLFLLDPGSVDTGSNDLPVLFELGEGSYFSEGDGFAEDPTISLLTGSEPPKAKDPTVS
Procedure, shortened: as §1

[13] = biological target: T8, SPIC (Homo sapiens, UniProt Q8N5J4 1-248); conditions: protein: recombinant; tags: N-terminal GST; dsDNA, one strand shown
T8 sequence: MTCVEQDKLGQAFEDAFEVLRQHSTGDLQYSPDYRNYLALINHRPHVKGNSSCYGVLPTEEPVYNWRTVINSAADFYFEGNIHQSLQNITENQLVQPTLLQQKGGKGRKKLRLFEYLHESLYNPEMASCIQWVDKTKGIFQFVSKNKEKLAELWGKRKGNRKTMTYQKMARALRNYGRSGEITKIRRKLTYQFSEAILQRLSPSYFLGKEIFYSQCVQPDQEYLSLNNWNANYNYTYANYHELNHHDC
Procedure, shortened: as §1

[14] = biological target: ELF4 (Homo sapiens, UniProt Q99607 1-663); conditions: protein: recombinant; tags: N-terminal GST; dsDNA, one strand shown
Sequence of ELF4 (Q99607 whole entry): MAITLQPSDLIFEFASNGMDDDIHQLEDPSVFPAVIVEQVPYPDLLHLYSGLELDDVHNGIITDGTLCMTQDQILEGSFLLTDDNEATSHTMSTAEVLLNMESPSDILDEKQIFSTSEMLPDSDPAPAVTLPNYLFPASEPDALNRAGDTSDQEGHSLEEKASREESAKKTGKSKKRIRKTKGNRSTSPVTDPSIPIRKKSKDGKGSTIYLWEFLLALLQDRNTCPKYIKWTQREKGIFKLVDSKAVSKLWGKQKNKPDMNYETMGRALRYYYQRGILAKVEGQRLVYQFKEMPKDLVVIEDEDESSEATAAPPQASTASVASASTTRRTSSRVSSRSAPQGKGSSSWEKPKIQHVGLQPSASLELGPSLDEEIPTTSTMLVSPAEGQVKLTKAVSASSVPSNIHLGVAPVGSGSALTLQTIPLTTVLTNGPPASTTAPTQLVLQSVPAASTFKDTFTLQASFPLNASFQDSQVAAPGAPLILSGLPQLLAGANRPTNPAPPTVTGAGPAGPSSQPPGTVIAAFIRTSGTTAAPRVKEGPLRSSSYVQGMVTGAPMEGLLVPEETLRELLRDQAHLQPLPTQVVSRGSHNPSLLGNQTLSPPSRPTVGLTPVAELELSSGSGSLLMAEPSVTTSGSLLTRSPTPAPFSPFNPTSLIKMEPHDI
Procedure, shortened: as §1

[15] = biological target: T9, ELK4 (Homo sapiens, UniProt P28324-2 1-405); conditions: protein: recombinant; tags: N-terminal GST; dsDNA, one strand shown
T9 sequence: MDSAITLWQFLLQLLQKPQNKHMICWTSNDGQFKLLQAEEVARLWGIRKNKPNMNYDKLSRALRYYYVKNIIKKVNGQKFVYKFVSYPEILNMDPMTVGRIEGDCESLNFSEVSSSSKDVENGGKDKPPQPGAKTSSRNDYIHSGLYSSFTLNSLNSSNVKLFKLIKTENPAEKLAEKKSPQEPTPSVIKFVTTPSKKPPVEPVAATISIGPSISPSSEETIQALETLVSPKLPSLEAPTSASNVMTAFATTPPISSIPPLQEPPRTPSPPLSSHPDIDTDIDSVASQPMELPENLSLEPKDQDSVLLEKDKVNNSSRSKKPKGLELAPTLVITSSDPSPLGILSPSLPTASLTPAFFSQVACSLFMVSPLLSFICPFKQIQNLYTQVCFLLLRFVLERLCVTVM
Procedure, shortened: as §1

[16] = biological target: T10, ETV2 (Homo sapiens, UniProt O00321 1-342); conditions: protein: recombinant; tags: N-terminal GST; dsDNA, one strand shown
T10 sequence: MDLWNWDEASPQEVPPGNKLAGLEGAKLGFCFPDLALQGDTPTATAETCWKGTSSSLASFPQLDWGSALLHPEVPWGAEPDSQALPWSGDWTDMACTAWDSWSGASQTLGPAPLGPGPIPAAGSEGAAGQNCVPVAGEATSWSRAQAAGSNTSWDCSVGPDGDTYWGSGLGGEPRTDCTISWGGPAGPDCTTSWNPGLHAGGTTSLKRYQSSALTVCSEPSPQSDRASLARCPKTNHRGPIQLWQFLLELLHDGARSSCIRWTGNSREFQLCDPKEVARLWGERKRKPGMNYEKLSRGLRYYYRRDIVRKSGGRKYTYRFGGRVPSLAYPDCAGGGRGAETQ
Procedure, shortened: as §1

[17] = biological target: T11, ELF3 (Homo sapiens, UniProt P78545 1-371); conditions: protein: recombinant; tags: N-terminal GST; dsDNA, one strand shown
T11 sequence: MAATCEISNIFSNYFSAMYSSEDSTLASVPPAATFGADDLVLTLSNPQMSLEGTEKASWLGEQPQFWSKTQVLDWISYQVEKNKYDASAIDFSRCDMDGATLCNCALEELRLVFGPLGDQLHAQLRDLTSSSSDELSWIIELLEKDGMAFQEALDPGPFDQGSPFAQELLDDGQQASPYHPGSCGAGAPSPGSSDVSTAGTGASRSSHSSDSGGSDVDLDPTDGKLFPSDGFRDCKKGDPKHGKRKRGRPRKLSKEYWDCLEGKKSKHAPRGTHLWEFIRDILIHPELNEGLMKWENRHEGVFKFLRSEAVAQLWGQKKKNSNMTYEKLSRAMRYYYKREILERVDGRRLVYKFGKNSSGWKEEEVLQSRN
Procedure, shortened: as §1

[18] = biological target: CRX (Homo sapiens, UniProt O43186 1-299); conditions: protein: recombinant; tags: N-terminal GST; dsDNA, one strand shown
Sequence of CRX (O43186 whole entry): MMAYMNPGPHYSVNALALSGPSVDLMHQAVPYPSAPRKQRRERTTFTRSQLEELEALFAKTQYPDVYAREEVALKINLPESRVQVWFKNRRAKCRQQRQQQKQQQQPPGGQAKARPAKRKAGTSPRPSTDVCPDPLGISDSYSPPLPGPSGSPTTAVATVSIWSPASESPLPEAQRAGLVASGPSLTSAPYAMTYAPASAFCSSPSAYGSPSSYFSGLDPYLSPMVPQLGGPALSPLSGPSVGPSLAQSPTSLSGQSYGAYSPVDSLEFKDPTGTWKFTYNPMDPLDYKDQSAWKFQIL
Procedure, shortened: as §1

[19] = biological target: ETV1 (Homo sapiens, UniProt P50549 1-477); conditions: protein: recombinant; tags: N-terminal GST; dsDNA, one strand shown
Sequence of ETV1 (P50549 whole entry): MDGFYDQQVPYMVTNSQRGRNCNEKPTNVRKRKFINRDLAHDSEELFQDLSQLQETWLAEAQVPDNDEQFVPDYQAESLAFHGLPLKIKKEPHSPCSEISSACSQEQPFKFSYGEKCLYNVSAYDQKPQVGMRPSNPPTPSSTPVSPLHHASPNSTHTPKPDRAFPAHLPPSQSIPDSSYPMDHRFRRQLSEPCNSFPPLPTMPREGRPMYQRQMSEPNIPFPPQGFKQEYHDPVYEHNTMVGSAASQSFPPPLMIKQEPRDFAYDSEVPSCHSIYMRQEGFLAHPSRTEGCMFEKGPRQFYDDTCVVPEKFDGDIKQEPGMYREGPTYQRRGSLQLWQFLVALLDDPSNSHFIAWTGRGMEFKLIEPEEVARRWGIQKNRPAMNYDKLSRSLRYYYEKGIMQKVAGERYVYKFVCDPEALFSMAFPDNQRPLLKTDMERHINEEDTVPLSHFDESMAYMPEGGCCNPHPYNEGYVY
Procedure, shortened: as §1

CAACTA
binding signal [1]: 1.24 fold enrichment (6-mer frequency, TF over GST control)
binding signal [2]: 1.31 fold enrichment (6-mer frequency, TF over GST control)
binding signal [3]: 1.37 fold enrichment (6-mer frequency, TF over GST control)
binding signal [4]: 1.3 fold enrichment (6-mer frequency, TF over GST control)
binding signal [5]: 1.38 fold enrichment (6-mer frequency, TF over GST control)
binding signal [6]: 1.27 fold enrichment (6-mer frequency, TF over GST control)
binding signal [7]: 1.28 fold enrichment (6-mer frequency, TF over GST control)
binding signal [8]: 1.24 fold enrichment (6-mer frequency, TF over GST control)
binding signal [9]: 1.25 fold enrichment (6-mer frequency, TF over GST control)
binding signal [10]: 1.27 fold enrichment (6-mer frequency, TF over GST control)
binding signal [11]: 1.26 fold enrichment (6-mer frequency, TF over GST control)
binding signal [12]: 1.2 fold enrichment (6-mer frequency, TF over GST control)
binding signal [13]: 1.22 fold enrichment (6-mer frequency, TF over GST control)
binding signal [14]: 1.31 fold enrichment (6-mer frequency, TF over GST control)
binding signal [15]: 1.24 fold enrichment (6-mer frequency, TF over GST control)
binding signal [16]: 1.18 fold enrichment (6-mer frequency, TF over GST control)
binding signal [17]: 1.32 fold enrichment (6-mer frequency, TF over GST control)
binding signal [18]: 1.24 fold enrichment (6-mer frequency, TF over GST control)
binding signal [19]: 1.24 fold enrichment (6-mer frequency, TF over GST control)
